Our source for the Potency values is PubChem BioAssay AID1634 (National Center for Advancing Translational Sciences (NCATS), 2009).

Screen size: about 260,000 compounds; about 150 (0.058%) were called active. Where a call stands in place of a potency, no number is given. Calls follow the shape of the dose curve; as a rule, active = well fitted inhibition curve with a large enough effect; inconclusive = small, poorly fitted or top-dose-only effect; inactive = no such curve, though single readings can be large or run the other way. Only a selection was taken, and actives are over-represented in it overall.
Potency is read from the fitted curve at half-maximal effect.

Chain of Pyruvate kinase PKM (Homo sapiens) (P14618 whole entry, looked up, canonical isoform): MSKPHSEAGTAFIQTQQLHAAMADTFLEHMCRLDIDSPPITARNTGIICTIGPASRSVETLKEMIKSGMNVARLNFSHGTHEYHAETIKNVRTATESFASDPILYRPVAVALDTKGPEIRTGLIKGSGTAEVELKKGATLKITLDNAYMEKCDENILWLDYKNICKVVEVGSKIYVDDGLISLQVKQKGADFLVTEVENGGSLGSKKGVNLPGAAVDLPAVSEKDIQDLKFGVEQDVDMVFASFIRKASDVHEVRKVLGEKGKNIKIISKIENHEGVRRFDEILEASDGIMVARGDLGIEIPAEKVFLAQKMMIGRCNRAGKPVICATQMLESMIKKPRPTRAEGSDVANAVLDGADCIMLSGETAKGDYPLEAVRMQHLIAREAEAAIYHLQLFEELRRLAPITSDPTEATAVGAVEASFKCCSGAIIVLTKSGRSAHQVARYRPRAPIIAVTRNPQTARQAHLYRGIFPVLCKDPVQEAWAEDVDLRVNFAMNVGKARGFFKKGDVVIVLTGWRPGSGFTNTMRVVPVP

This assay concerns the target Pyruvate kinase PKM (Homo sapiens) (UniProt P14618). Kind of assay: qHTS Assay for Inhibitors of Human Muscle isoform 2 Pyruvate Kinase. Also: nearly all actives have a fitted effect of over 60% in size. The conditions noted are these: purified PKM2, ATP generation, Kinase-Glo luminescence; series mostly up to 57.5 µM. On the procedure:
NIH Chemical Genomics Center [NCGC] Matthew G. Vander Heiden, M.D., Ph.D. [Harvard Medical School, 77 Avenue Louis Pasteur, Boston, MA 02115] […] ATP generation was detected in a coupled reaction by luciferase-mediated luminescence, an ATP-dependent process. […] The enzyme was assayed at an intermediate level of activity to screen for both inhibitors and activators.
NCGC Assay Protocol Summary: Three uL of substrate mix (at r.t.) in assay buffer (50 mM Imidazole pH7.2, 50 mM KCl, 7 mM MgCl2, 0.01% Tween 20, 0.05% BSA) was dispensed into white solid bottom 1,536 well microtiter plates so that the final concentrations of substrates in the assay were 0.1 mM ADP and 0.5 mM PEP. 23 nL of compound were delivered by a pin tool and 1 uL of enzyme mix in assay buffer (4 degree Celsius) was added. Plates were incubated at room temperature for 1 hour. Two uL of detection mix (Kinase-Glo, Promega; at 4 degree Celsius protected from light) was added and luminescence read by a ViewLux (Perkin Elmer) at 5 second exposure/plate. Data were normalized to the uninhibited and AC100 inhibition (no enzyme). To monitor activation, the first column contained a titration of the activator, NCGC00031955-01 (16-point 1:2 dilutions in duplicate starting at 57 uM) and the first 16 rows of column 4 contained 57 uM of NCGC00031955-01.
For orientation: qHTS replaces the single test concentration by a dilution series.
For `O=C(COC(=O)CCC(=O)c1cccs1)NCc1ccco1`, the Potency entry was “inactive”.
As for `CN1CCN(c2ccc(S(=O)(=O)Nc3ccccc3)cc2[N+](=O)[O-])CC1`, the entry is “inactive”.
Under `Cc1cc(-c2ccc(/C=N/n3cnnc3)o2)c([N+](=O)[O-])cc1C` stands “inactive”; under `Cc1ccnc(Nc2nc3ccccc3s2)n1`, “inactive”.
Turning to `CCCc1nc(N2CCN(C)CC2)c2sc(=S)n(-c3ccccc3)c2n1`, the Potency result was “inactive”.
Consider `CN(C)c1nc(N)nc(CSc2nnnn2-c2cccc3ccccc23)n1`, for which the Potency result is “inactive”.
Turning to `CS(=O)(=O)Nc1cccc(C2=NN(S(=O)(=O)c3ccccc3)C(c3cccs3)C2)c1` (stereo not given), the Potency entry is “inactive”.
Regarding `Cc1ccc(CNC(=O)C2CCCN2C(=O)NCc2ccccc2)cc1` (stereo not given), the Potency result was “inactive”.
Under `O=C(NCc1cccs1)C1CCN(S(=O)(=O)c2ccc3c(c2)OCCO3)CC1` stands “inactive”; under `O=C(N/N=C/c1ccc(O)c(O)c1)C1c2ccccc2Oc2ccccc21`, “inactive”; under `C=C(C)C(=O)O[C@H]1C/C(C)=C\C(=O)/C=C(\C)[C@H](O)[C@@H]2OC(=O)C(=C)[C@@H]21`, “inactive”.
As to `O=c1cc(CO)oc(C(Nc2cccc(C(F)(F)F)c2)c2ccccn2)c1O` (stereo not given), the Potency entry is “inactive”.
For the compound `C(=N\N1CCN(c2ccccn2)CC1)/C1=C(N2CCOCC2)C(=C/c2ccccc2)/CC1`, the Potency result was “inactive”.
Under `CC(=O)c1cc(C#N)c(SCC(=O)Nc2nccs2)nc1C` stands “inactive”; under `Cc1noc(C)c1S(=O)(=O)Nc1ccc(C(=O)N2CCN(c3ccc(F)cc3)CC2)cc1`, “inactive”.
Consider `Cc1ccc(NC(=O)OCCNC(=O)c2ccncc2)cc1`, for which the Potency entry was “inactive”.
As for `CC1=C(C)CC2C(=O)N(c3cccc4ccccc34)C(=O)C2C1` (stereo not given), the entry is “inactive”; as for `C=CCn1c(SCc2csc(C)n2)nc2scc(-c3ccc(C)o3)c2c1=O`, “inactive”.
Regarding `S=c1[nH]nc(-c2cccs2)n1/N=C/c1cn(-c2ccccc2)nc1-c1ccc(Cl)cc1`, the Potency result is “inactive”.
In the case of `COc1ccc(C(=O)NC(=S)Nc2ccc(Cl)cn2)cc1OC`, the Potency entry was “inactive”.
Under `Cc1nc2nc(COc3ccccc3)[nH]n2c(=O)c1Cc1ccccc1` stands “inactive”; under `COc1cccc(Nc2ncccc2C(=O)O)c1`, “inactive”; under `COc1cc2c(cc1O)[C@H](Cc1ccc(Oc3cc(C[C@@H]4NCCc5cc(OC)c(O)cc54)ccc3O)cc1)NCC2`, “inactive”.
On to `Cc1nnc(SCC2=C(C(=O)O)N3C(=O)C(NC(=O)Cn4nc(C)c(Cl)c4C)C3SC2)s1` (stereo not given), for which the Potency entry was “inactive”.
`COc1ccc(CS(=O)/C(Cl)=C(/Cl)C(=O)Nc2ccc(OC)nc2)cc1` (stereo not given): the Potency entry was “inactive”.
As to `CCc1nnc(NS(=O)(=O)c2ccc(NS(=O)(=O)c3ccccc3)cc2)s1`, the Potency result is “inactive”.
As for `COc1ccc(SC[C@H](Cc2ccccc2)N2CCN(CCc3ccccc3)CCC2=O)cc1`, the Potency entry was “inactive”.
Under `O=S(=O)(Nc1nccs1)c1ccc2c(c1)OCCO2` stands “inactive”.
Consider `O=C(CSc1nnc(-c2ccc([N+](=O)[O-])cc2)o1)Nc1ccccn1`, for which the Potency entry is “inactive”.
Turning to `Oc1ccc2nc(Cc3ccccc3)[nH]c2c1`, the Potency entry is “inactive”.
As for `O=C(NCc1ccccn1)c1ccc2nc(-c3ccco3)c(-c3ccco3)nc2c1`, the Potency result is “inactive”.
Turning to `NC(=O)COC(=O)/C=C/c1ccc2ccccc2n1`, the Potency result was “inactive”.
As for `CCCc1nc2ccccc2c(=O)n1/N=C/c1ccc(O)c(O)c1`, the entry is “inactive”; as for `O=C(NCc1cccs1)C1CCN(S(=O)(=O)c2ccc(Cl)cc2)CC1`, “inactive”.
Regarding `O=C(Cn1nc(CNc2ccc(Cl)cc2)[n+]2c1CCCCC2)c1ccc(Cl)cc1`, the Potency result is “inactive”.
Take `CSc1ccc(/C=N\NC(=O)COc2ccc(Cl)cc2Br)cc1`: the Potency result was “inactive”.
Under `COC(=O)c1[nH]c2ccccc2c1NS(=O)(=O)c1ccc(OC)cc1OC` stands “inactive”; under `CC(C)Oc1ccc(CCC(=O)NNC(=S)NCc2ccccc2)cc1`, “inactive”.
Under `O=c1cc(CO)oc(C(Nc2cccc([N+](=O)[O-])c2)c2ccccn2)c1O` (stereo not given) stands “inactive”.
Under `COc1ccc(-c2cn3ccc(C)cc3n2)cc1` stands 12.6 µM (active); under `O=C(NCc1ccco1)c1cccn2c(=O)c3c4c(sc3nc12)CCCC4`, “inactive”.
Consider `O=C(NCCN1C(=O)S/C(=C\c2cccnc2)C1=O)c1ccc(S(=O)(=O)N2CCCC2)cc1`, for which the Potency result was “inactive”.
Consider `Nc1ccccc1Sc1cc(Cl)nnc1Cl`, for which the Potency entry was “inactive”.
Under `Oc1ccccc1N1CCN(c2ncnc3sc(-c4ccccc4)cc23)CC1` stands “inactive”; under `CC(C)(C)c1ccc(C(=O)NCCn2c(N)c(C#N)c3nc4ccccc4nc32)cc1`, “inactive”; under `COc1ccc(OC)c(Nc2nc(-c3ccc(O)c(O)c3)cs2)c1`, “inactive”.
Under `Cc1ccc(CCC(=O)Nc2ncc(Cc3cc(Cl)ccc3Cl)s2)o1` stands “inactive”.
For `CCOc1ccc(S(=O)(=O)Nc2nc3cc(OC)ccc3s2)cc1`, the Potency result was “inactive”.
Consider `Cc1cccc(C)c1NC1=NC(=S)N(c2ccc(N(C)C)cc2)C1(C)C`, for which the Potency entry was “inactive”.
As for `CN(C(=O)CSc1nnc(N)s1)c1c(N)n(Cc2ccccc2)c(=O)[nH]c1=O`, the entry is “inactive”; as for `CCOc1ccc(S(=O)(=O)Nc2nccs2)cc1`, “inactive”.
With `COc1c(O)ccc2c1CN1CCc3cc4c(cc3C1C2)OCO4` (stereo not given), the Potency result was “inactive”.
For the compound `Cc1ccccc1-c1nnn(CC(=O)c2ccc(S(=O)(=O)N3CCCC3)cc2)n1`, the Potency entry was “inactive”.
With `Cc1cc(C)c2nc(-c3ccco3)cc(C(=O)O)c2c1`, the Potency result is “inactive”.
In the case of `Cc1coc2c(O)cc3c(c12)OC1(N2CCCCC2)C(=O)NCCCC31` (stereo not given), the Potency entry was “inactive”.
As for `Cc1ccc(NS(=O)(=O)c2cc3c(cc2C)NC(=O)CO3)cc1`, the entry is “inactive”.
Under `Cc1ccc(NN=Nc2nc3c([nH]2)c(=O)n(C)c(=O)n3C)cc1` stands “inactive”.
On to `c1cc(-n2cnnn2)ccc1NC1=NCCC1`, for which the Potency result was “inactive”.
As for `COc1cccc(/C=N\NC(=O)C2=NNC(=O)C2C)c1O` (stereo not given), the figure is 17.8 µM (active); as for `COc1ccc(C2CC(c3ccc([N+](=O)[O-])cc3)=NN2C(C)=O)cc1` (stereo not given), “inactive”; as for `O=S(=O)(c1ccc(F)cc1)N1CCN(C(=S)NC2CCCC2)CC1`, “inactive”.
Under `COc1ccc(C(=O)/C=C/Nc2ccccn2)cc1` stands 15.8 µM (active); under `CC(C)Nc1ncnc2c1nnn2Cc1ccccc1`, “inactive”; under `C/C=C\C=C\C(=O)N1CC2(CC(c3cccc(NC(=O)/C(C)=C\C)c3)=NO2)C[C@H]1C(N)=O` (stereo not given in full), “inactive”.
On to `COc1ccc2c(c1)C=CC1(O2)N(CCO)c2ccccc2C1(C)C` (stereo not given), for which the Potency result was “inactive”.
Turning to `O=C(CSc1ccc(-c2ccco2)nn1)Nc1cccc(F)c1`, the Potency result was “inactive”.
As for `Cc1cccc(CSc2nc3c(c(=O)n2C)SCC3)c1`, the Potency entry is “inactive”.
As for `O=c1c2ccccc2nnn1CSc1nnnn1-c1ccccc1`, the entry is “inactive”.
As for `Cc1ccc(NC(=O)c2cc(-c3ccc(C)o3)nc3ccccc23)nc1`, the Potency result is “inactive”.
Consider `CN(CCc1ccccc1)c1ccc([N+](=O)[O-])cn1`, for which the Potency entry was “inactive”.
Take `Nc1nc(SCC(=O)N2CCN(S(=O)(=O)c3ccc(Cl)cc3)CC2)n[nH]1`: the Potency entry was “inactive”.
As for `O=c1ccc2cc(S(=O)(=O)Nc3ccccc3F)ccc2o1`, the entry is “inactive”.
Under `CCC1CCCCN1CCCNC(=O)Cn1nc(-c2ccccc2)ccc1=O` (stereo not given) stands “inactive”; under `CN1CCCN(S(=O)(=O)c2ccc3c(c2)OCCO3)CC1`, “inactive”.
In the case of `COc1ccc(COCCN2CCN(S(=O)(=O)c3ccccc3)CCC2=O)cc1`, the Potency entry was “inactive”.
Under `Cc1ccc(C(=O)Cn2cc([N+](=O)[O-])nc2C)cc1` stands “inactive”.
As for `Cn1c(=O)c2c(nc(SCCNS(=O)(=O)c3ccccc3)n2C)n(C)c1=O`, the entry is “inactive”; as for `COc1ccc(S(=O)(=O)Nc2ccc(F)cc2)c(C)c1C`, “inactive”; as for `O=[N+]([O-])c1ccccc1Nc1ccc(O)cc1`, “inactive”.
Under `O=S(=O)(c1ccc(Br)cc1)n1ccc2ccccc21` stands “inactive”; under `Cc1ccc(-c2cc(C(=O)N/N=C/C=C/c3ccco3)c3ccccc3n2)cc1C`, “inactive”; under `Cn1c(SCC(=O)N/N=C/c2ccc(O)c(O)c2)nc2ccccc21`, “inactive”.
Regarding `COc1ccccc1C(=O)N/C(=C/c1ccco1)C(=O)Nc1ccc(C(=O)O)cc1`, the Potency entry was “inactive”.
On to `O=C(NCc1ccccn1)c1c(O)c2c([nH]c1=O)CCCC2`, for which the Potency result is “inactive”.
For the compound `CN(C(=O)COC(=O)c1cc(-c2ccco2)nc2ccccc12)C1CCS(=O)(=O)C1` (stereo not given), the Potency entry is “inactive”.
Under `CC(C)NC(=O)CCCn1c(=S)[nH]c2cc3c(cc2c1=O)OCO3` stands “inactive”; under `Cc1cc(C(=O)N/N=C/c2ccccc2[N+](=O)[O-])c(C)o1`, “inactive”; under `Cc1ccc2nc(C)cc(N/N=C/c3ccc(F)cc3)c2c1`, “inactive”.
As to `Cc1ccc(Cn2c(SCC(=O)N/N=C/c3ccccc3OCC(=O)O)nc3ccccc32)cc1`, the Potency result is “inactive”.
Turning to `Cc1ccc(OS(=O)Nc2cccc3nccnc23)cc1` (stereo not given), the Potency entry is “inactive”.
Under `Cc1ccc(CNC(=O)C2CC(c3ccccc3[N+](=O)[O-])=NO2)o1` (stereo not given) stands “inactive”; under `O=C(NC1=NCCS1)[C@H](Cc1ccccc1)N1C(=O)c2ccccc2C1=O`, “inactive”.
As to `CCOc1cccc2c1OC1(CCCCC1)N1N=C(c3cccnc3)CC21` (stereo not given), the Potency result is “inactive”.
As for `Cc1ccnc(-n2sc3ccccc3c2=O)n1`, the entry is “inactive”; as for `N#Cc1nc(COc2ccc(Cl)cc2)oc1N1CCCC1`, “inactive”; as for `Cc1ccc(N(C(=O)c2ccc(CN3CCOCC3)o2)C(C(=O)NCCC(C)C)c2cccs2)c(C)c1` (stereo not given), “inactive”.
Consider `O=S(=O)(c1ccc(Br)cc1)c1nc(-c2ccccc2)oc1NCc1cccnc1`, for which the Potency entry was “inactive”.
As for `CC(=O)Nc1cccc(OCC(=O)/C=C2\N(C)c3ccccc3C2(C)C)c1`, the entry is “inactive”; as for `CN(C)S(=O)(=O)c1ccc(NC(=O)COC(=O)c2n[nH]c3ccccc23)cc1`, “inactive”.
On to `C=CCN(C(=O)Nc1ccc2oc(C)nc2c1)c1ccccc1`, for which the Potency result is “inactive”.
